These results are taken from PubChem BioAssay AID1850 (Southern Research Specialized Biocontainment Screening …, 2009).

Among all 310,000 compounds or so, about 1,000 (0.32%) were called active. A selection follows. Potency and affinity values are given separately. Unmarked numbers belong to inactive results. The rule behind the calls is not given here.

What is called inhibition is the drop in the measured response relative to a control, in per cent.

A short description of this test: PhoP regulon inhibitors, Salmonella typhi PhoP promoter GFP reporter, confirmatory (AID 1850).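 Note: 0% = induced wells with vehicle and 100% = uninduced wells.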 To be noted: fluorescence, 4 h, at 50 µM, active compounds read high.
`C=C(C)Cn1c(SCC(=O)N/N=C/c2ccccc2)nc2ccccc2c1=O`: the inhibition was 2.73%.
As for `CCOC(=O)C1CCCN(C(=O)CSc2ccccc2)C1` (stereo not given), the figure is 0.88%.
For `CC(C)(C)c1cc(NS(=O)(=O)c2cccs2)no1` the value was 2.79%; for `CC(C)NC(=O)C1CCCN(S(=O)(=O)c2cccc3nonc23)C1` (stereo not given), 5.72%.
For `CSc1cnc2c(N)nc(N(C)C)nc2n1` the value was -2.44%; for `CCOc1cc(NC(=O)C2CC2)c(OCC)cc1NC(=O)CCn1nnc2ccccc21`, 0.44%.
For the molecule `CCn1cc(CN2CCC(n3nccc3NC(=O)C3CCCC3)CC2)c(C)n1`, the inhibition is -10.6%.
For `Brc1ccc(-c2nnc(-c3ccco3)o2)cc1` the value was 7.53%.
For `CN(C)C(=O)Oc1ccc(OCc2n(C)c3ccccc3[n+]2C)cc1` the value was -10.3%.
In the case of `CCCCc1n(CC(=O)c2ccc(Cl)cc2)c2ccccc2[n+]1C`, the inhibition is 0.37%.
For `Cc1nonc1OCCNCc1c(C(=O)N2CCCCCCC2)nc2ccc(Cl)cn12` the value was 0.8%; for `Cc1ccc(CN2CC(C(=O)Nc3cc(S(C)(=O)=O)ccc3Cl)CC2=O)cc1` (stereo not given), -8.57%; for `CC1(C)Cc2cccc(OCC(=O)N3CCN(c4cccc(C(F)(F)F)c4)CC3)c2O1`, 7.47%.
As for `Cc1cc(Cl)cc(C)c1OCCNCc1ccccc1`, the figure is -3.01%.
For `COCCCNCCCCOc1c(Cl)cc(C)cc1Br` the value was 1.04%; for `Cc1cc(C)c(OCCNCc2ccccc2)c(C)c1`, -8.25%; for `Cc1cc(C)c(OCCCNCc2ccccc2)c(Br)c1`, 13.8%.
In the case of `CCn1c(N2CCN(CC(=O)Nc3cccc(C)c3C)CC2)nc2ccccc21`, the inhibition was -2.87%.
As for `Cc1cccc(NC(=O)CCNC(=O)c2ccco2)c1`, the figure is -1.77%; as for `CN(C)c1cnn(-c2ccccc2)c(=O)c1Cl`, -7.8%; as for `CC(C)(O)CC[C@H](OC(=O)c1ccccc1)[C@](C)(O)[C@H]1CC[C@@]2(O)C3=CC(=O)[C@@H]4C[C@@H](O)[C@H](O)C[C@]4(C)C3CC[C@]12C` (stereo not given in full), 4.63%.
For `COc1ccc(C(C)NC(=O)Cc2ccc(Br)cc2)cc1` (stereo not given), the inhibition was 3.69%.
As for `CCOc1ccccc1NC(=O)c1cccc(NC(=O)C(C)C)c1`, the figure is -6.67%; as for `O=C(O)CCN1C(=O)CC(N2C(=O)/C(=C/c3ccc(Cl)cc3)SC2=S)C1=O` (stereo not given), -12.1%.
Regarding `O=C1CC(N2C(=O)/C(=C/C=C/c3ccccc3)SC2=S)C(=O)N1c1ccccc1` (stereo not given), the inhibition is -6.61%.
As for `Cc1ccc(S(=O)(=O)NNC(=O)c2cnn(-c3ccccc3)c2C(F)(F)F)cc1`, the figure is -1.38%.
As for `CC(C)(C)C(=O)Nc1ccccc1-c1nc2ccccc2[nH]c1=O`, the figure is -6.56%.
For `O=C(COc1ccccc1[N+](=O)[O-])Nc1ccc(N2CCN(C(=O)c3cccs3)CC2)cc1` the value was 7.91%.
Consider `Cc1cc(C(=O)N/N=C/c2ccc(Br)o2)n[nH]1`, for which the inhibition is -0.33%.
For `O=C1C2C3C=CC(C3)C2C(=O)N1CCCCCCN1C(=O)C2C3C=CC(C3)C2C1=O` (stereo not given) the value was 7.17%.
For `O=C1C=CC(=O)N1Cc1ccccc1` the value was 18.2%.
As for `COc1ccc2nc(-c3ccccc3)nc(C3CCCCC3)c2c1`, the figure is -28.1%.
With `COc1ccc(Cl)cc1NC(=O)CN(C)C(=O)c1cc2c(s1)CCC(C)C2` (stereo not given), the inhibition was -5.36%.
For `Cc1c(CN(C)C)c2c(n1C)C(=O)c1ccc(Br)cc1-2`, the inhibition is -10.7%.
For `Cc1c(CN(C)C)c2c(n1Cc1ccccc1)C(=O)c1ccccc1-2` the value was 5.65%; for `O=C(c1nc2ccccn2c1CNCCn1ccc2ccccc21)N1CCOCC1`, -10.1%.
As for `COc1ccccc1-c1ccc2nnc(SCC(=O)N3CCCC3)n2n1`, the figure is 3.68%; as for `Cn1nc(-c2ccccn2)nc2c(=O)n(C)c(=O)nc1-2`, 13.1%.
`CCn1nc(-c2ccccc2)nc2c(=O)n(C)c(=O)nc1-2`: the inhibition was 14.7%.
For `Cc1ccccc1-n1c2nc(=O)n(C)c(=O)c-2cc2ccccc21` the value was -5.45%; for `Cc1ccc(-n2c3nc(=O)n(C)c(=O)c-3cc3ccccc32)cc1`, 8.69%.
For `Nc1nonc1-n1nnc(C(=O)N/N=C/c2ccc(F)cc2)c1-c1ccc2c(c1)OCO2` the value was 3.99%; for `CC(C)c1ccc(NC(=O)C2CCN(S(C)(=O)=O)CC2)cc1`, 9.77%.
With `O=C(CN1CCN(c2ccccn2)CC1)NC1CCCC1`, the inhibition was -2.6%.
For `CC[C@H]1OC(=O)[C@H](C)[C@@H](O[C@H]2C[C@@](C)(OC)[C@@H](O)[C@H](C)O2)[C@H](C)[C@@H](O[C@@H]2O[C@H](C)C[C@H](N(C)C)[C@H]2O)[C@](C)(O)C[C@@H](C)C(=NOCOCCOC)[C@H](C)[C@@H](O)[C@]1(C)O` the value was -1.81%.
As for `CCC1OC(=O)C(C)C(OC2C[C@@](C)(OC)C(O)C(C)O2)C(C)C(O[C@@H]2OC(C)CC(N(C)C)C2O)[C@](C)(O)CC(C)C(=NOCOCCOC)C(C)C(O)[C@]1(C)O` (stereo not given in full), the figure is 2.39%; as for `CCOC(=O)CCC(=O)O[C@H]1[C@H](O[C@@H]2[C@@H](C)[C@H](O[C@H]3C[C@@](C)(OC)[C@@H](O)[C@H](C)O3)[C@@H](C)C(=O)O[C@H](CC)[C@@](C)(O)[C@H](O)[C@@H](C)C(=O)[C@H](C)C[C@@]2(C)O)O[C@H](C)C[C@@H]1N(C)C`, 12.7%.
As for `COc1ccccc1C(C(=O)NCc1ccc(F)cc1)N(C(=O)c1csnn1)C1CC1` (stereo not given), the figure is -0.44%; as for `CCN(CC)S(=O)(=O)c1ccc(OC)c(NC(=O)c2ccc(-n3cncn3)c([N+](=O)[O-])c2)c1`, 1.29%.
On to `O=C(Cn1c(=O)oc2ccccc21)NCCc1ccccc1`, for which the inhibition is -10.1%.
As for `Cc1cc(C)cc(NC(=O)CSc2nccn2Cc2ccco2)c1`, the figure is -0.51%.
For `OCCNCc1ccc(OCc2ccc(Cl)cc2Cl)cc1` the value was 6.74%.
As for `COc1cc(CNCCO)cc(Br)c1OCc1ccccc1Cl`, the figure is 9.5%.
As for `OCCCCNCc1ccc(OCc2ccccc2Cl)cc1`, the inhibition was 26.2%.
For `COc1cc(CNC2CCCC2)cc(Cl)c1OCc1ccccc1F` the value was 11.7%.
For `COc1cc(CNC2CCCC2)cc(Cl)c1OCc1ccc(F)cc1`, the inhibition was 7.58%.
As for `COc1cc(CNCCO)cc(Cl)c1OCc1ccccc1Cl`, the figure is -3.95%.
Take `COc1cc(CNCCc2ccccc2)ccc1OCc1ccc(Cl)nc1`: the inhibition is 26.7%.
For `COc1ccccc1CCNCc1ccc(OC)c(OCc2ccccc2)c1` the value was -4.13%; for `CC1(C)CC(=O)C2=C(C1)OC(N)=C(C#N)C21C(=O)N2CCCc3cccc1c32` (stereo not given), -2.22%; for `CN(C(=O)COC(=O)c1ccc2[nH]c3c(c2c1)CCCC3)C1CCS(=O)(=O)C1` (stereo not given), -8.01%.
For `Cc1ccc(OCCCCN2CCC(C)CC2)cc1` the value was 15.9%.
For `CCOc1cc(CNCCO)cc(Br)c1OCc1ccc(Cl)cc1Cl` the value was 8.42%; for `COc1cc(CNCc2ccccc2)cc(Cl)c1OC`, 4%.
For `CCOc1cc(CNCCc2ccc(S(N)(=O)=O)cc2)cc(Cl)c1OCc1ccccc1`, the inhibition was 13%.
For `COc1cc(CNC(C)(C)CO)cc(Br)c1OCc1ccc(Cl)cc1Cl` the value was 0.08%; for `CC(C)c1ccc(Nc2c([N+](=O)[O-])c(=O)n(C)c3ccccc23)cc1`, 2.08%; for `Cc1ccc2nsnc2c1S(=O)(=O)NCc1ccncc1`, -2.24%.
For `Cc1onc(-c2ccccc2)c1-c1nnc(-c2ccccc2C(F)(F)F)o1` the value was 0.63%.
For `C=CCN(c1nc(C)cc(OC)n1)S(=O)(=O)c1ccc(C)cc1` the value was 0.2%; for `CC(C)(C)c1nnc(NC(=O)c2cccs2)s1`, 10.7%.
As to `CN1CCN(c2ccc(C(F)(F)F)cc2N)CC1`, the inhibition is 2.28%.
For `Cc1nc2cc(C(F)(F)F)ccc2n1C` the value was 1.93%; for `O=C(Nc1ccccc1C(=O)Nc1ccccn1)c1cc(F)c(F)cc1Cl`, -1.17%.
For `Cc1ccc[n+](-c2nc3ccccc3nc2[N-]S(=O)(=O)c2ccccc2)c1` the value was -11.4%.
As for `O=C(/C=C/c1ccc2c(c1)OCO2)c1cccnc1`, the inhibition is 0.98%.
For `O=C(Cn1nc(C(F)(F)F)c2c1CCC2)Nc1ccccc1C(F)(F)F` the value was -9.91%.
Regarding `O=C(C[n+]1cc(-c2ccc(Cl)cc2)n2c1CCCCC2)c1ccccc1`, the inhibition was 1.54%.
As for `Cn1c(NC(=O)C[n+]2cc(-c3ccc(Cl)cc3)n3c2CCC3)cc(=O)n(C)c1=O`, the inhibition is 11.1%.
For `CC1CCC(C(C)C)C(OC(=O)C[n+]2cc(-c3ccc(Cl)cc3)n3c2CCCCC3)C1` (stereo not given) the value was 10.8%; for `COc1ccc(-c2c[n+](CC(=O)OC3CC(C)CCC3C(C)C)c3n2CCC3)cc1` (stereo not given), 1.91%.
With `CCc1ccc(Nc2nnc(SCc3cc(=O)n4ccsc4n3)s2)cc1`, the inhibition is -7.77%.
On to `CCCCNCCCOc1cccc(Cl)c1`, for which the inhibition was 2.53%.
`CCCCNCCCOc1cc(Cl)ccc1Cl`: the inhibition is 6.78%.
For `O=C(NCCO)c1cccc(Cl)c1`, the inhibition was -3.96%.
For `O=C1CCC([N+](=O)[O-])C(c2cc3c(cc2Cl)OCO3)N1` (stereo not given) the value was 3.32%; for `COC(=O)c1cc(C(=O)c2ccc(Cl)cc2)n2c(=O)/c(=C\N(C)C)sc12`, 4.66%.
For `O/N=C/c1ccc(OCc2ccccc2)c(Br)c1` the value was 17.4%; for `O/N=C/c1ccc(OCc2ccccc2F)c(Cl)c1`, -2.37%; for `Cc1cc(C)cc(NC(=O)CSc2nc3ccccc3nc2N2CCCC2)c1`, 11.5%.
